Experimental data as given in PubChem BioAssay (Tox21).
Inconclusive results are not listed. A call without a number means that no potency is given here. Calls of active or inactive are those of the source. Calls come from the whole dose curve; as a rule, active = well fitted cell-killing curve with a large enough effect in the repeat runs; inconclusive = weak or mixed curves, or effect the other way; inactive = no such curve, though single readings can be large or run the other way.

Experiment: qHTS assay to identify small molecule agonists of the RXR signaling pathway - cell viability counter screen (AID 1159529); note: nearly all actives have a fitted effect of over 50% in size
Details: RXR-alpha-bla HEK293T viability, CellTiter-Glo, 16 h; series mostly up to 76.8 µM
From the text: National Center for Advancing Translational Sciences [NCATS]
NIH Chemical Genomics Center [NCGC]
U.S. Environmental Protection Agency [EPA]
National Institutes of Environmental Health Sciences [NIEHS]
National Toxicology Program [NTP]
U.S. Food and Drug Administration [FDA]
The Retinoid X receptor (RXR), a nuclear hormone receptor expressed in liver, spleen, placenta, epidermis, central nervous system. These receptors are able to form homo and heterodimers with other nuclear receptors and due to this heterodimerizing ability, RXR functions as master regulators producing diverse physiological effects. Three subtypes of RXR exist; alpha, beta and gamma. Retinoid X receptor alpha (RXR-alpha) has potential roles in metabolic signaling pathways, skin alopecia, dermal cysts, cardiac development, insulin sensitization etc. Therefore screening environmental chemicals on RXR-alpha signaling can be used for the studies focused on such therapeutic applications. For quantification of RXR-alpha ligands signaling, GeneBLAzer RXR alpha-UAS-bla HEK 293T (Life Technologies, Carlsbad, CA) cells containing a beta-lactamase reporter-gene under control of Retinoid X receptor-alpha response element were used to screen Tox21 10K library. The cytotoxicity of the Tox21 compound library against the RXR-alpha HEK 293T cell line was tested in parallel by measuring cell viability using CellTiter-Glo assay (Promega Corporation, Madison, WI) in the same wells.
Tox21 Assay Protocol Summary:
RXR-alpha HEK 293T cells were dispensed at 2,000 cells/6 uL of assay medium containing 2% charcoal-stripped FBS using a Multidrop Combi (ThermoFisher Scientific, Waltham, MA) dispenser. The assay was performed in black wall/clear-bottom 1536-well plates (Greiner Bio-One North America Inc. Monroe, NC). Tetraoctyl ammonium bromide was used as a positive control in the cytotoxicity screen. After the assay plates were incubated at 37 C and 5% CO2 for 5 hr, 23 nL of compounds dissolved in DMSO, positive control or DMSO only were transferred to the assay plate by a Pintool station (Kalypsys, San Diego, CA). The assay plates were incubated at 37 C and 5% CO2 for 16 hr. One uL of LiveBLAzer B/G FRET substrate (Life Technologies) was added using a Flying Reagent Dispenser (FRD) (Aurora Discovery, San Diego, CA) and the plates were incubated at room temperature for 2 hr. Fluorescence intensity (405 nm excitation, 460/530 nm emission) was measured using an Envision plate reader (PerkinElmer, Shelton, CT). For cytotoxicity, 4 uL/well of CellTiter-Glo reagent was added into the assay plates using an FRD. After 30 min incubation at room temperature, the luminescence intensity was measured using a ViewLux plate reader (PerkinElmer).

Structure (SMILES) | Potency
CC(C)(C)OC(=O)c1ccccc1C(=O)O | inactive
CCCCNCC | inactive
C=CCCCCCCCCOC(C)=O | inactive
CC(C)CC(O)Cc1ccccc1 (stereo not given) | inactive
CCCCCCCCCCCCCC(=O)OCC | inactive
CCCCS | inactive
CN(C)CCc1c[nH]c2ccc(CS(=O)(=O)N3CCCC3)cc12 | inactive
CCCCCCCCS(=O)(=O)O | inactive
COC(=O)c1ccc(C(=O)O)cc1 | inactive
Cc1ccccc1OCC(=O)O | inactive
COc1cnc(NS(=O)(=O)c2ccc(N)cc2)nc1 | inactive
O=C(O)CCCCCCCCCC(=O)O | inactive
CN(C)CCc1c[nH]c2ccc(C[C@H]3COC(=O)N3)cc12 | inactive
CC(C)C[P+](C)(CC(C)C)CC(C)C | inactive
CC/C=C\CCCCCCCCCCOC(C)=O | inactive
C[n+]1ccccc1/C=N/O | inactive
Cc1cc(=O)oc2cc(O[C@@H]3SC[C@@H](O)[C@H](O)[C@H]3O)ccc12 | inactive
CCCCCCCC(=O)N(C)C | inactive
C/C(Cl)=C/CCl | inactive
Cc1cc(O)c(Cl)cc1C | inactive

Structure (SMILES) | Potency
CC(O)CCCCn1c(=O)c2c(ncn2C)n(C)c1=O (stereo not given) | inactive
Cc1ccc(O)c(C(=O)c2ccccc2)c1 | inactive
Nc1ccc(C(=O)NCC(=O)O)cc1 | inactive
O=C1CC2(CCCC2)CC(=O)N1CCNCC1COc2ccccc2O1 (stereo not given) | inactive
CCN1CCN(C(=O)N[C@@H](C(=O)N[C@@H]2C(=O)N3C(C(=O)O)=C(CSc4nnnn4C)CS[C@H]23)c2ccc(O)cc2)C(=O)C1=O | inactive
O=C1Nc2ccccc2C1=O | inactive
O=S(=O)(O)CC(O)CCl (stereo not given) | inactive
CC/C=C\CCOC(=O)c1ccccc1 | inactive
CCCc1ncc(C(=O)O)s1 | inactive
CCCCN(CCCC)CCCCCCN(CCCC)CCCC | inactive
COc1cc(C(=O)NC2CCCNC2)cc(OC)c1OC (stereo not given) | inactive
NS(=O)(=O)c1cc2c(cc1C(F)(F)F)NCNS2(=O)=O | inactive
CC1(C)S[C@@H]2[C@H](NC(=O)Cc3ccccc3)C(=O)N2[C@H]1C(=O)O (tested in a mixture with another compound) | inactive
CC(CN1CC(=O)NC(=O)C1)N1CC(=O)NC(=O)C1 (stereo not given) | inactive
CCCCC(CC)CCC(CC(C)C)OS(=O)(=O)O (stereo not given) | inactive
Cc1ccc(S(=O)(=O)NC(=O)NN2CC3CCCC3C2)cc1 (stereo not given) | inactive
CC(C)C(C)C | inactive
CCCC(C)C(O)CC (stereo not given) | inactive
CC1=C(O)C(=O)CO1 | inactive
c1coc(Cn2cccc2)c1 | inactive
